Data as given in PubChem BioAssay (NCATS).
Records with an inconclusive call do not appear. Calls of active or inactive are those of the source. The call rests on the fitted dose curve; in most records, active means well fitted cell-killing curve with a large enough effect; inconclusive means small, poorly fitted or top-dose-only effect, or effect the other way; inactive means no such curve, though single readings can be large or run the other way.
Potency means the concentration at half of the fitted maximal effect.

Assay: Quantitative High-Throughput drug screen in 47 multiple myeloma cell lines against the NCATS MIPE library collection: INA6_PLB cell viability assay (AID 1918965; further: nearly all actives have a fitted effect of over 55% in size)
Conditions: INA6 myeloma viability, CellTiter-Glo ATP luminescence, 48 h; series mostly up to 45.8 µM; viability (% of control): at the top concentration
Excerpt: PI: Beverly A. Mock Ph.D.
Laboratory of Cancer Biology and Genetics,
Center for Cancer Research, National Cancer Institute,
National Institute of Health, Bethesda, Maryland
Drug resistance and disease progression are common in multiple myeloma (MM) patients, underscoring the need for new therapeutic combinations. […] We hypothesized that effective combinations would reduce MYC expression and enhance p16 activity. […] These preclinical data identify potentially useful drug combinations for evaluation in drug-resistant MM and reveal potential mechanisms of combined drug sensitivity.
Described herein is the primary MIPE qHTS used to cherrypick compounds. Validated compounds were then further tested for potential synergistic activiy.
[1] Peat TJ, Gaikwad SM, Dubois W, Gyabaah-Kessie N, Zhang S, Gorjifard S, Phyo Z, Andres M, Hughitt VK, Simpson RM, Miller MA, Girvin AT, Taylor A, Williams D, D'Antonio N, Zhang Y, Rajagopalan A, Flietner E, Wilson K, Zhang X, Shinn P, Klumpp-Thomas C, McKnight C, Itkin Z, Chen L, Kazandijian D, Zhang J, Michalowski AM, Simmons JK, Keats J, Thomas CJ, Mock BA. Drug combinations identified by high-throughput screening promote cell cycle transition and upregulate Smad pathways in myeloma. Cancer Lett. 2023 Aug 1;568:216284. doi: 10.1016/j.canlet.2023.216284. Epub 2023 Jun 24. PMID: 37356470; PMCID: PMC10408729.
SEQUENCE No. (e.g., 1, 2, 3, etc.); […] (e.g., Cells, Incubation, Reagent, etc.); VALUE and DESCRIPTION.
1; Cells; 5 uL; white, solid bottom 1536-well Greiner assay plate.
2; Compounds; 23 nL; Kalypsis pin tool (Wako USA) equipped with a 1536-well pin head to transfer to the assay plates.
3; Incubation; 48 hours; 37C incubation.
4; Reagent;5uL; CellTiter Glo (Promega).
5; Detector; 425V; Luminescence; Viewlux PerkinElmer.
NOTES (numbers refer to Sequence numbers above)
1. The cell-based screening methods employed in this study were like those previously published. Briefly, the corresponding myeloma cell lines were screened in 1,536-well plates with 500 cells, 5-uL per well for inhibition of cell viability (assessed by measuring ATP levels with CellTiterGlo).
2. NCATS MIPE 4.0 library of approved and investigational drugs were added using the Kalypsis pin tool. Wells treated with DMSO only for 100% viability and media only wells for 0% viability were used as controls.
3. The assay plates were covered and incubated for 48 hours in a 37C, 5% CO2 incubator with controlled humidity.
4. After 48 hours, CellTilter-GloTM luminescent substrate mix (Promega) reagent was added to the assay plate and plates we incubated for 5 min at room temperature.
5. Signal was measured as median relative luminescence units on a ViewLux (PerkinElmer) multiplate reader.
[1] Heske CM, Davis MI, Baumgart JT, Wilson K, Gormally MV, Chen L, Zhang X, Ceribelli M, Duveau DY, Guha R, Ferrer M, Arnaldez FI, Ji J, Tran HL, Zhang Y, Mendoza A, Helman LJ, Thomas CJ. Matrix Screen Identifies Synergistic Combination of PARP Inhibitors and Nicotinamide Phosphoribosyltransferase (NAMPT) Inhibitors in Ewing Sarcoma. Clin Cancer Res. 2017 Dec 1;23(23):7301-7311. doi: 10.1158/1078-0432.CCR-17-1121. Epub 2017 Sep 12. PMID: 28899971; PMCID: PMC6636827.
In the case of `O=C(CCCCCCC(=O)Nc1ccc([C@H]2O[C@@H](CSc3nc(-c4ccccc4)c(-c4ccccc4)o3)C[C@@H](c3ccc(CO)cc3)O2)cc1)NO`, the Potency was 5.26 µM (active). In the case of `CC(C)c1ccccc1Cc1cc(C(=O)Nc2ccc(S(=O)(=O)c3ccccc3C(C)(C)C)cc2)c(O)c(O)c1O`, the Potency was 5.26 µM (active). In the case of `CC(C)CC(=O)Nc1n[nH]c2c1CN(C(=O)C1CCN(C)CC1)C2(C)C`, the Potency was 0.296 µM (active). With `Cc1cc(Nc2cc(N3CCN(C)CC3)nc(Sc3ccc(NC(=O)C4CC4)cc3)n2)n[nH]1` the Potency was 16.6 µM (active). With `CCn1nnc2c(N3CCOCC3)nc(-c3ccc(NC(=O)Nc4ccc(C(=O)N5CCN(C)CC5)cc4)cc3)nc21` the Potency was 0.0053 µM (active). With `CC1=C(CO)C(=O)O[C@@H]([C@@H](C)[C@H]2CC[C@H]3[C@@H]4C[C@H]5O[C@]56[C@@H](O)C=CC(=O)[C@]6(C)[C@@H]4CC[C@]23C)C1` the Potency was 0.105 µM (active). In the case of `Nc1ncnc2c1c(-c1cnc3[nH]ccc3c1)nn2C1CCCC1`, the Potency was 0.209 µM (active). With `C[C@@H]1CN(CC(=O)Nc2ccc3c(c2)Cc2cccc(-c4cc(=O)cc(N5CCOCC5)o4)c2S3)C[C@H](C)O1` the Potency was 11.8 µM (active). With `Nc1nccc(Oc2ccc(NC(=O)c3c[nH]cc(-c4ccc(F)cc4)c3=O)cc2F)c1Cl` the Potency was 18.7 µM (active). In the case of `COc1cc2c(Nc3ccc(NC(=O)c4ccccc4)cc3)ncnc2cc1OCCCN1CCOCC1`, the Potency was 11.8 µM (active). In the case of `CC=C1NC(=O)[C@H]2CSSCCC=C[C@H](CC(=O)N[C@H](C(C)C)C(=O)N2)OC(=O)[C@H](C(C)C)NC1=O`, the Potency was 0.0132 µM (active). With `C1=CCOCc2cc(ccc2OCCN2CCCC2)Nc2nccc(n2)-c2cccc(c2)OCC1` the Potency was 1.48 µM (active). With `Cc1ccc(NC(=O)C2(c3ccc4c(c3)OC(F)(F)O4)CC2)nc1-c1cccc(C(=O)O)c1` the Potency was 0.0296 µM (active). With `c1ccc2c(CCNc3ccc(Nc4ccncc4)cc3)c[nH]c2c1` the Potency was 23.5 µM (active). For `Cc1cn2c(-c3cn[nH]c3)cnc2c(Nc2ccc(C(=O)N3CCNCC3)cc2F)n1`, the Potency was 16.6 µM (active). In the case of `COc1cc2c(Oc3ccc(NC(=O)C4(C(=O)Nc5ccc(F)cc5)CC4)cc3F)ccnc2cc1OCCCN1CCOCC1`, the Potency was 7.43 µM (active). In the case of `CN(C)CC=CC(=O)Nc1cc2c(Nc3ccc(F)c(Cl)c3)ncnc2cc1O[C@H]1CCOC1`, the Potency was 2.09 µM (active). With `CCOC(=O)C1=C(C)NC2=C(C(=O)CC(C)(C)C2)C1c1ccc(-c2ccccc2)cc1` (stereo not given) the Potency was 26.4 µM (active). For `CN1CCN(c2ccc3nc(-c4c(N)c5c(F)cccc5[nH]c4=O)[nH]c3c2)CC1`, the Potency was 1.32 µM (active). With `CNC(=O)c1ccccc1Nc1nc(Nc2ccc(N3CCOCC3)cc2OC)ncc1Cl` the Potency was 5.26 µM (active). For `CC1(C)CCC(c2ccc(Cl)cc2)=C(CN2CCN(c3ccc(C(=O)NS(=O)(=O)c4ccc(N[C@H](CCN5CCOCC5)CSc5ccccc5)c(S(=O)(=O)C(F)(F)F)c4)cc3)CC2)C1`, the Potency was 5.9 µM (active). For `Cc1nc2ccc(CN(C)c3ccc(C(=O)N[C@@H](CCC(=O)O)C(=O)O)s3)cc2c(=O)[nH]1`, the Potency was 0.0418 µM (active). With `CN(C)c1nc(Cc2ccc(NC(=O)c3ccc4ccccc4c3)cc2)nc(Cl)c1CC(=O)O` the “viability (% of control)” value was 129% (inactive). For `COc1cccc2c(NCc3ccccc3)nc(-n3c(N)nc4ccccc43)nc12`, the Potency was 3.72 µM (active). For `Cc1ccc(C(=O)Nc2cccc(C(F)(F)F)c2)cc1-c1ccc2nc(NCCN3CCOCC3)ncc2c1`, the Potency was 3.32 µM (active). For `Cc1c(NC(=O)OC[C@@H]2COCCN2)cn2ncnc(Nc3ccc4c(cnn4Cc4cccc(F)c4)c3)c12`, the Potency was 3.32 µM (active). For `COc1ccc(OC)c(-c2nnc3ccc(-c4ccc(OC)c(O[C@@H]5CCOC5)c4)nn23)c1`, the Potency was 5.9 µM (active). With `CNC(=O)c1c(F)cccc1Nc1nc(Nc2cc3c(cc2OC)CCN3C(=O)CN(C)C)nc2[nH]ccc12` the Potency was 5.9 µM (active). With `Cn1cc(-c2[nH]c3cc(NC(=O)[C@H](N)C4CCCCC4)cc4c3c2C=NNC4=O)cn1` the Potency was 0.209 µM (active). In the case of `CCCCCN(CCC12CC3CC(CC(C3)C1)C2)C(=O)NCCCc1ccncc1`, the Potency was 16.6 µM (active). With `c1cc(-c2cnn3cc(-c4ccc(OCCN5CCCCC5)cc4)cnc23)ccn1` the Potency was 1.87 µM (active). For `COc1ccc(C=Cc2cc(OC)c(OC)c(OC)c2)cc1O`, the “viability (% of control)” value was 6.6% (inactive). With `CC(C)c1ccc(Cn2ccc3c4c(N)nc(NC5CC5)nc4ccc32)cc1` the Potency was 1.48 µM (active). In the case of `CC(C)C[C@H](NC(=O)CNC(=O)c1cc(Cl)ccc1Cl)B(O)O`, the Potency was 0.0372 µM (active). In the case of `O=C(O)c1ccc2c(c1)nc(Nc1cccc(Cl)c1)c1ccncc12`, the Potency was 1.66 µM (active). For `CCCCOc1c(C(=O)c2c(F)cc(C)cc2F)cnc2n[nH]cc12`, the Potency was 4.18 µM (active). In the case of `CC[C@H]1CN2CCc3cc(OC)c(OC)cc3[C@H]2C[C@@H]1C[C@@H]1NCCc2cc(OC)c(OC)cc21`, the Potency was 0.0526 µM (active). For `CC(C)(C)OC(=O)Nc1ccc(-c2cc(C(=O)NCCCCCCC(=O)NO)no2)cc1`, the Potency was 0.469 µM (active). For `C[C@@]12O[C@@H](C[C@]1(O)CO)n1c3ccccc3c3c4c(c5c6ccccc6n2c5c31)CNC4=O`, the Potency was 0.0743 µM (active). In the case of `Nc1cccc(-c2cc3c(Oc4cccc(O)c4)ncnc3[nH]2)c1`, the Potency was 8.33 µM (active).
